Measured values: PubChem BioAssay AID686979 (National Center for Advancing Translational Sciences (NCATS), 2013)
Among all 420,000 compounds or so, about 50,000 (12%) were called active. Roughly 26% stayed inconclusive and do not appear here. Shown is part of a subset that was picked to be rich in actives. Values without a mark were called inactive. Calls come from the whole dose curve; as a rule, active = well fitted inhibition curve with a large enough effect; inconclusive = small, poorly fitted or top-dose-only effect; inactive = flat fitted curve, though single readings scatter.

Experiment: qHTS for Inhibitors of human tyrosyl-DNA phosphodiesterase 1 (TDP1): qHTS in cells in presence of CPT; note: nearly all actives have a fitted effect of over 55% in size
Conditions: chicken DT40 Tdp1-/-;hTDP1 cells + 20 nM CPT, ATP luminescence, 48 h; series mostly up to 46.2 µM; activity change, negative = growth inhibition: at the top concentration
Procedure, shortened: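 Chicken DT40 Tdp1-/- cells stably complemented with human TDP1 were seeded at 400 cells/well in medium containing 20 nM camptothecin, exposed to pin-transferred compounds, and grown at 37 °C for at least 48 hr. Viability was read as ATP luminescence.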
% is set by controls: 0 for no effect and ±100 for the full control effect; potency is the fitted concentration of half-maximal effect.

Compound	activity change, negative = growth inhibition	Potency
COc1ccc(CCN2CC(C(=O)NCCN3CCNC3=O)CCC2=O)cc1 (stereo not given)	2.06%	
COc1ccc2c(CC(=O)N3CCc4cc(OC)c(OC)cc4C3)coc2c1	-2.85%	
FC(F)(F)c1cccc(-c2cn[nH]c2C2CCCN(Cc3cccn3-c3ccccn3)C2)c1 (stereo not given)	-7.96% [at 9.04 µM]	
COCCNc1ncnc2ccc(-c3ccccc3CN(C)C)cc12	2.72%	
O=C(N[C@@H]1C/C=C\C[C@@H](CC(=O)N(CCO)Cc2ccccc2)C(=O)N[C@H](Cc2ccccc2)COC1=O)OCC1c2ccccc2-c2ccccc21		8.2 µM (active)
COc1ccc(Sc2nc(-c3ccccc3)ncc2OC)cc1	-28.6%	
CN(C)C(=O)c1nc2ccc(Cl)cn2c1CN1CCN(c2ncccn2)CC1	-7.94%	
COCCC(=O)Nc1ccc2c(c1)CN(C(=O)CCOC)CC2	-9.78%	
Cc1ccc(-c2csc(-c3cc(C)on3)n2)cc1	4.19%	
COc1cccc(-c2nc3nc(C)cc(C)n3c2NC2CCCCC2)c1		18.4 µM (active)
Cc1ccc(N=C2NC(=O)c3cccc([N+](=O)[O-])c32)cc1	-21.1%	
Cc1cc(C(C)(C)C)oc1C(=O)N(CC(=O)NC1CCCC1)Cc1ccc(Cl)cc1		9.2 µM (active)
O=C(Nc1c2c(nn1-c1cccc(Cl)c1)CS(=O)(=O)C2)c1cccs1	4.51%	
COc1ccc(NC(=O)CN(C)C(=O)CC2CCCCC2)cc1	1.32%	
Cc1cccc(NC(c2cccc(F)c2)c2ccc3ccc(C)nc3c2O)n1 (stereo not given)		8.2 µM (active)
O=C(NNS(=O)(=O)c1ccc(F)cc1)C1CCCCC1	2.3%	
O=C(NNC(=O)c1ccccc1[N+](=O)[O-])Nc1ccccc1C(F)(F)F	-6.86%	
CS(=O)(=O)Nc1cccc(-c2cn3ccccc3n2)c1	-27.7%	
COc1ccccc1NC(=O)C1=C(C)Nc2nc3ccccc3n2C1c1cccs1 (stereo not given)		4.11 µM (active)
Cc1ccccc1N1CC(C(=O)Nc2nnc(SCCC3OCCO3)s2)CC1=O (stereo not given)	-1%	
CCCCNC(=O)C1CCC(=O)N1CCc1ccccc1 (stereo not given)	29.2%	
Cc1cccc(Cn2c(SCCO)nc3c2c(=O)n(C)c(=O)n3C)c1		25.9 µM (active)
Cc1ccsc1CN(C(=O)c1oc2ccc(Br)cc2c1C)C1CCS(=O)(=O)C1 (stereo not given)		9.2 µM (active)
CCOC(=O)c1cnc2c(c(C)nn2CC)c1Cl	5.09%	

Compound	activity change, negative = growth inhibition	Potency
COc1ccc(-c2noc(CSc3ccc(C)cc3)n2)cc1	-20.1%	
Cc1cc(C)cc(NS(=O)(=O)c2cc3c(cc2C)NC(=O)CO3)c1		16.4 µM (active)
CCOC(=O)C1CCCN(C(=O)c2cccc(S(=O)(=O)N3CCOCC3)c2)C1 (stereo not given)	-26.6%	
O=C(COC(=O)C1CC2CCCC(C1)C2=O)NC(=O)c1ccccc1 (stereo not given)	-16.9%	
CCSCc1nc(N)nc(NCCc2ccccc2)n1	-6.97%	
CC1(C)C(c2cccs2)=[N+]([O-])C2(CCCCC2=O)N1O (stereo not given)	9.95%	
COc1ccc(CNC(=O)CCC(=O)Nc2nnc(C(C)C)s2)cc1	2.44%	
CCn1c(=O)c2ccccc2n(CC(=O)N2CCCc3ccccc32)c1=O	-27.7%	
O=c1c(-c2ccc(Cl)cc2)[n+]([O-])c2ccccc2n1OCc1nc2ccccc2[nH]1	17.6%	
O=C(Nc1ccccc1-c1nnn(CC(=O)N2CCN(c3ccccc3)CC2)n1)c1cccs1		14.6 µM (active)
CCc1nc2ccc(C(=O)N(C)CCN(C)C)cn2c1N(CC)CCOC	5.06%	
Cc1ccc(NC(=O)C2CCCN2C(=O)OCc2ccccc2)cc1C (stereo not given)	-29.9%	
CCOC(=O)C1=C(c2ccccc2)NC(=S)NC1c1ccc(Cl)cc1 (stereo not given)	-21.5%	
CCOC(=O)N1CCc2c(sc3c2c(=O)n(Cc2ccccc2)c(=O)n3CC(=O)Nc2cccc(C)c2)C1	-5.93%	
COc1ccccc1C1C(C(=O)N2CCCCC2)=C(C)Nc2nc3ccccc3n21 (stereo not given)	-13.4%	
CC(C)C(=O)NCC(c1cccs1)S(=O)(=O)c1ccc(F)cc1 (stereo not given)	-12.7%	
Cn1c(=O)c2c(SCC(=O)NCC3CCCO3)nc(CC(C)(C)C)nc2n(C)c1=O (stereo not given)	-18.2%	
Cc1cc(OC(=O)c2ccc(OC(C)C)cc2)c([N+](=O)[O-])c(=O)[nH]1	-2.01%	
CC(C)(C)c1cc2cccnc2n1Cc1ccccc1	-20.7%	
CCOc1ccc(S(=O)(=O)NCCSc2ccccc2)cc1	-6.71%	
CC(Oc1cccc(Cl)c1)C(=O)Nc1ccc(S(=O)(=O)Nc2ncccn2)cc1 (stereo not given)	-22.1%	
CCC(C)C(N=C1NS(=O)(=O)c2ccccc21)C(=O)N1CCC(C)CC1 (stereo not given)	-14.9%	
CCOC(=O)c1oc2c(CN3CCN(C)CC3)c(O)ccc2c(=O)c1-c1ccc(Br)cc1	-8.28%	
Cc1[nH]c2ccccc2c1/C=N\NC(=O)Cn1nnc(-c2ccccc2)n1	-15.7%	

Compound	activity change, negative = growth inhibition	Potency
Cc1cccc(OCc2nnc(SCC(=O)N3CCN(C(=O)c4ccco4)CC3)n2C)c1C	-0.881%	
CCOc1ccc(CCNC(=O)Nc2ccccc2)cc1OCC	-29.2%	
CC(C)(C)NC(=O)Cn1c(SCC(=O)Nc2nccs2)nc2ccccc21	-11.2%	
Cc1ccc(NC(=O)[C@H](Cc2ccccc2)NC(=O)CC[C@H]2O[C@@H](n3ccc(=O)[nH]c3=O)[C@H](O)[C@@H]2O)cc1C	-6.82%	
Cc1nnc(SC(C(=O)c2ccccc2)c2ccccc2)[nH]c1=O (stereo not given)	-0.428%	
COc1ccc2nc(SCC(=O)Nc3c(C)cc(C)cc3C)[nH]c2c1	-17.4%	
CCOC(=O)c1c(NC(=O)c2ccc(S(=O)(=O)N3CCCC(C)C3)cc2)sc2c1CCN(C(C)C)C2 (stereo not given)		8.2 µM (active)
O=c1[nH]cnc2c1c(-c1ccccc1)cn2-c1ccc(F)cc1	-11.8%	
CN(C)NC(=O)C(NC(=O)c1ccc(N)cc1)C12CC3CC(CC(C3)C1)C2 (stereo not given)	1.22%	
COc1ccc(C2=NN(C(=O)c3cccnc3)C(c3ccccc3)C2)cc1 (stereo not given)	-8.32%	
CCc1ccc(OCC(O)CN2CCN(CCO)CC2)cc1 (stereo not given)	4.93%	
O=C(Nc1nnc(-c2ccc(F)cc2)s1)c1c(F)cccc1Cl	-17.1%	
CN(C)c1ccc(/C=C/c2sc3ccccc3[n+]2C)cc1		0.0447 µM (active)
COc1ccc(/C(O)=C2\C(=O)C(=O)N(Cc3ccco3)C2c2ccc(OC)cc2OC)cc1 (stereo not given)		29.1 µM (active)
Cc1ccc(N2CCN(C(=O)CCc3c(C)nc4c(c3C)c(=O)n(C)c(=O)n4C)CC2)c(C)c1	20.1%	
Cc1cc(C(=O)CSc2nc(N)cc(=O)[nH]2)c(C)n1CCc1ccc(Cl)cc1		16.4 µM (active)
COC(=O)c1c(C)[nH]c(C(=O)NCCc2ccc(S(N)(=O)=O)cc2)c1C	-0.0885%	
COc1ccccc1-c1cc(C(=O)N2CCCCC2)no1	-28.7%	
Fc1ccc(/C=N/Nc2nc(-c3cccnc3)nc3ccccc23)cc1		20.6 µM (active)
CCOC(=O)NC(=O)C(=CNc1cccc(OC)c1)C(=O)NC(=O)OCC	1.35%	
CC(C)OC(=O)CC(=O)CC(O)c1cccc([N+](=O)[O-])c1 (stereo not given)	-7.73%	
COc1ccccc1N1CCN(Cc2cc(OC)c3c(c2)OCO3)CC1	-23.6%	
